59 compounds from PubChem BioAssay AID1566 (Sanford-Burnham Center for Chemical Genomics, 2009) can be followed below.

The whole screen tested about 290,000 compounds, of which about 1,800 (0.62%) were called active. Rule as the data show it: active = inhibition above about 50%; inactive = the rest. The sample as a whole holds a higher share of actives than the screen did.

This test in a line: NOD2 signaling inhibitors, cell-based, luminescence, uHTS, HEK293 (AID 1566). To be noted: HEK293 NOD2/NF-kB luciferase reporter, at 4 µM, stronger effect = higher value. In general terms: In a reporter assay the amount or activity of a reporter protein is the signal.
One may read the inhibition as the change of the read-out against control, counted positive when it falls. For `CN(Cc1nc(Cc2ccccc2F)no1)Cc1cccc2ncccc12`, the inhibition was 19.2% (inactive). Consider `CCCCCc1ccc(-c2ccc(/C=C/C(=O)O)cc2)nc1`, for which the inhibition was -82.7% (inactive). To `CCCCN=C1NN=C(c2ccc3c(c2)OCCO3)CS1` belongs -57.3% (inactive); to `Cc1ccc(CC(=O)Nc2ccc(C(=O)N3CCCCC3)cc2)cc1`, 0.3% (inactive). To `COCCn1c(C)cc(C2=NNC(=NC(C)(C)C)SC2)c1C` belongs 4.6% (inactive). `CCn1c(C)nc2cc(-c3nc4n(n3)Cc3ccccc3-4)ccc21`: the inhibition was 93% (active). For `Cc1ccc(CN(CC(=O)NCCc2ccccc2)C(=O)CCCC(=O)Nc2cc(C)on2)cc1`, the inhibition is -8.6% (inactive).

With `Cc1ccc2[nH]c(C)c(/C=C/c3cc[n+](C)cc3)c2c1`, the inhibition was 29.1% (inactive). For the compound `O=C(CSc1nnc(CNC(=O)c2ccco2)o1)Nc1ccc(OC(F)(F)F)cc1`, the inhibition is 9.8% (inactive). As to `Cc1c(C#N)sc2nc(-c3ccccc3)nc(N3CCCC3)c12`, the inhibition was -1.5% (inactive). Then `O=S(=O)(c1ccccc1)N1CCN(c2cc(-c3ccccc3)nc3ncnn23)CC1`, with 43.4% (inactive); and `O=C(NCCNc1ccc(Cl)cc1[N+](=O)[O-])c1ccccc1F`, with -16.6% (inactive).

In the case of `COc1ccc(NC(=O)CO/N=C(\C)c2cccs2)cc1`, the inhibition is -10.2% (inactive). Turning to `Cc1c(-c2nc(-c3ccc(C(F)(F)F)cc3)no2)n(C)oc1=O`, the inhibition was -51.2% (inactive). Turning to `COc1ccc(-c2nc(CSCC(=O)NCc3ccco3)c(C)o2)cc1`, the inhibition was -2% (inactive). Then `Cc1ccc(/C=C/C(=O)Nn2cnnc2)cc1`, with 5% (inactive); and `C=C(C)C(=O)Oc1ccc(N2C(=O)[C@@H]3C4C=CC(C4)[C@@H]3C2=O)cc1`, with -1.5% (inactive).

Turning to `O=C(CCl)N(c1ccccc1)C1CCCCC1`, the inhibition is 52.5% (active). In the case of `COc1cccc(N(CC(=O)NC2CCCC2)C(=O)CCC(=O)Nc2cc(C)on2)c1`, the inhibition was 2.5% (inactive).

On to `CCCCNC1=CC(=O)C(=O)c2ccccc21`, for which the inhibition is -26.1% (inactive).

As for `COc1ccc(-n2ncc3c(NC(C)C)ncnc32)cc1`, the inhibition was 13.8% (inactive). To `Cc1ccc(C2/C(=C(/O)c3cnn(-c4ccccc4)c3C)C(=O)C(=O)N2CCN2CCOCC2)o1` (centres undefined) belongs -58.4% (inactive). With `CC(CCc1ccccc1)NC(=O)C(=O)c1c[nH]c2ccccc12` (centres undefined), the inhibition is 6.1% (inactive). Then `Cc1ccc(C(=O)N/C(=C\c2ccc(-c3ccccc3[N+](=O)[O-])o2)C(=O)NCCCN(C)C)cc1`, with 49.4% (inactive). In the case of `CCOc1ccc(-c2[nH]ncc2-c2ccc(Cl)cc2)c(O)c1`, the inhibition was 17.2% (inactive). Then `Cc1ccc(NC(=O)CSc2ccc3c(c2)OCCO3)c(O)c1`, with 54.3% (active); and `COc1ccc(COC(=O)C2=C(C)NC(=O)NC2c2ccc(OC)cc2)cc1` (centres undefined), with 17.9% (inactive); and `CN(Cc1cn[nH]c1-c1ccc2c(c1)OCO2)C1CCOCC1`, with 10.5% (inactive).

Regarding `Cc1ccc(NC(=O)C2CCN(S(=O)(=O)c3ccc4c(c3)NC(=O)C(C)S4)CC2)cc1C` (centres undefined), the inhibition is 16.5% (inactive).

Turning to `CN(C)S(=O)(=O)c1cccc(NC(=O)c2ccncc2)c1`, the inhibition was 12.4% (inactive). Then `COc1ccc(-c2nn(-c3ccccc3)cc2/C=N/O)cc1`, with 9.4% (inactive).

Regarding `c1ccc(-c2noc(-c3ccncc3)n2)nc1`, the inhibition is -43.2% (inactive). To `O=c1c2ccccc2cnn1CCOc1ccccc1` belongs 60.4% (active).

As for `Cc1ccc(CCNC(=O)C23C[C@H]4C[C@@H](C2)CC(n2nnc(C)n2)(C4)C3)cc1`, the inhibition was 8.2% (inactive).

For `CNc1nnc(-c2cc3ccccc3oc2=O)s1`, the inhibition was -76.8% (inactive).

Consider `N#CC1=C(N)Oc2n[nH]c(-c3cccnc3)c2C1c1cc(F)ccc1F` (centres undefined), for which the inhibition was -1.5% (inactive).

Take `CC[n+]1c(C)sc2cc(C)ccc21`: the inhibition was 5.7% (inactive).

Turning to `Cc1ccc(C)c(C(=O)CSc2n[nH]c(-c3ccncc3)n2)c1`, the inhibition is 11% (inactive). Then `CCN1CCN(CC(=O)N2c3ccccc3Sc3ccccc32)CC1`, with 21.1% (inactive).

Take `CC(C)(C)c1ccc(-n2ncc3c2CCCC3NC(=O)CN2CCCC2=O)cc1` (centres undefined): the inhibition is 35.8% (inactive). To `COC(=O)c1sc(N2C(=O)C(O)=C(C(=O)c3ccc(C)o3)C2c2ccco2)nc1C` (centres undefined) belongs 39.6% (inactive).

Turning to `COc1ccc(CCNC(=O)Nc2cccc([N+](=O)[O-])c2)cc1OC`, the inhibition is 4.7% (inactive). To `O=S(=O)(NCc1ccccn1)c1cc(Cl)ccc1Cl` belongs -6% (inactive). Then `COc1ccc(Cn2c(C3CC3)nc3ccc(NC(=O)c4ccco4)cc3c2=O)cc1`, with -43.8% (inactive). To `COCCn1c(C)cc(C2=NNC(=Nc3ccc(OC)cc3)SC2)c1C` belongs -9.9% (inactive); to `Cc1cc(OCC(=O)NCCCn2ccnc2)c2c(C)c(C)c(=O)oc2c1`, -3.4% (inactive); to `CCOc1ccc(N=C2SC(C(=O)Nc3ccccc3C#N)C(N)=C2C(=O)Nc2ccc(Cl)cc2)cc1` (centres undefined), 13.4% (inactive). As for `CN1C(=O)C2(C(C#N)=C(N)N(c3ccc(Cl)cc3)C3=C2C(=O)CC(C)(C)C3)c2ccccc21` (centres undefined), the inhibition is 5.6% (inactive). For `Cc1ccc(OCC(=O)Nc2ccc(O)c(C(=O)O)c2)cc1C`, the inhibition was 1.5% (inactive).

As for `CCOc1ccc(-c2ccc(SCC(=O)Nc3nnc(CC)s3)nn2)cc1`, the inhibition is -117% (inactive). As to `O=S(=O)(Nc1nccs1)c1ccc(NCc2cc(Br)cc(Br)c2O)cc1`, the inhibition was 6.8% (inactive).

Consider `CCOc1ccc(C(=O)CSCC(=O)O)cc1`, for which the inhibition is 6.2% (inactive). To `C/C(CC(=O)NCc1ccc(Cl)cc1)=N\NC(=O)c1ccccc1F` belongs 4.7% (inactive); to `COC(=O)Cc1cc(=O)[nH]c(Nc2nc3ccccc3o2)n1`, -8.6% (inactive). Regarding `Cc1ccn2cc(C(=O)N3CCCC(Nc4ccc(F)cc4)C3)nc2c1` (centres undefined), the inhibition was -9.3% (inactive). Then `COCc1cc(C)nc(SCC(=O)Nc2ccccc2N2CCOCC2)c1C#N`, with 40% (inactive); and `CC(C)=CCOc1ccc2c(C)c(CC(=O)N3C[C@H]4C[C@@H](C3)c3cccc(=O)n3C4)c(=O)oc2c1C`, with 15.8% (inactive); and `Cc1cc[n+](C(C)C(=O)c2ccc(-c3ccccc3)cc2)cc1` (centres undefined), with 22.5% (inactive). Regarding `CC1Cc2ccccc2N1c1ncnc2c1nnn2Cc1ccccc1` (centres undefined), the inhibition is 9.3% (inactive).
